Results taken from PubChem BioAssay AID1159580 (chemical genetic matrix, 2015).
The whole screen tested about 5,500 compounds, of which about 2,000 (36%) were called active. About 18% were inconclusive and are not listed. Rule as the data show it: active = normalized growth mostly below about 0.91 (no sharp cut-off); inconclusive = no clear call, values can overlap the other calls; inactive = mostly above about 0.92. The list shows a part of the results.

Experiment: chemical genetic growth profiling, strain panel (AID 1159580);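 also: tested at 20 µM; growth read once vehicle control cultures reached saturation at 30 °C; 1 = growth at the plate median or of vehicle wells; lower values mean less growth of the strain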
Conditions: growth OD

Measured: normalized growth

CNC(=O)Oc1cccc2c1OC(C)(C)O2
inactive: S. cerevisiae deletion strains, locus YJR043C, strain POL32, stronger effect = lower value 1.01 | S. cerevisiae deletion strains, locus YJR075W, strain HOC1, stronger effect = lower value 1.01 | S. cerevisiae deletion strains, locus YKL009W, strain mrt4, stronger effect = lower value 1.02 | S. cerevisiae deletion strains, locus YKL068W, stronger effect = lower value 1 | S. cerevisiae deletion strains, locus YKL085W, strain MDH1 (second series), stronger effect = lower value 1 | S. cerevisiae deletion strains, locus YKL085W, strain MDH1, stronger effect = lower value 1 | S. cerevisiae deletion strains, locus YKL160W, strain elf1, stronger effect = lower value 0.994 | S. cerevisiae deletion strains, locus YKL190W, strain CNB1, stronger effect = lower value 1.02 | S. cerevisiae deletion strains, locus YKR001C, strain vps1, stronger effect = lower value 1.01 | S. cerevisiae deletion strains, locus YKR026C, strain gcn3, stronger effect = lower value 1 | S. cerevisiae deletion strains, locus YKR091W, strain srl3, stronger effect = lower value 1 | S. cerevisiae deletion strains, locus YLL001W, strain dnm1, stronger effect = lower value 0.992 | S. cerevisiae deletion strains, locus YLL026W, stronger effect = lower value 0.998 | S. cerevisiae deletion strains, locus YLL041C, strain sdh2, stronger effect = lower value 0.999 | S. cerevisiae deletion strains, locus YLR027C, strain aat2, stronger effect = lower value 0.99 | S. cerevisiae deletion strains, locus YLR039C, strain RIC1, stronger effect = lower value 1.1 | S. cerevisiae deletion strains, locus YLR058C, strain SHM2, stronger effect = lower value 1.02 | S. cerevisiae deletion strains, locus YLR102C, strain apc9, stronger effect = lower value 0.991 | S. cerevisiae deletion strains, locus YLR221C, strain rsa3, stronger effect = lower value 1 | S. cerevisiae deletion strains, locus YLR258W, strain gsy2, stronger effect = lower value 1 | S. cerevisiae deletion strains, locus YLR262C, strain YPT6 (second series), stronger effect = lower value 1.03 | S. cerevisiae deletion strains, locus YLR262C, strain YPT6, stronger effect = lower value 1.14 | S. cerevisiae deletion strains, locus YLR268W, strain sec22, stronger effect = lower value 0.998 | S. cerevisiae deletion strains, locus YLR320W, strain mms22, stronger effect = lower value 0.986 | S. cerevisiae deletion strains, locus YLR330W, strain CHS5, stronger effect = lower value 1.02 | S. cerevisiae deletion strains, locus YLR342W, strain FKS1 (second series), stronger effect = lower value 0.991 | S. cerevisiae deletion strains, locus YLR342W, strain FKS1, stronger effect = lower value 0.997 | S. cerevisiae deletion strains, locus YLR357W, strain rsc2, stronger effect = lower value 1.05 | S. cerevisiae deletion strains, locus YLR370C, strain arc18, stronger effect = lower value 1.01 | S. cerevisiae deletion strains, locus YLR371W, strain rom2, stronger effect = lower value 0.989 | S. cerevisiae deletion strains, locus YLR384C, strain iki3, stronger effect = lower value 1.01 | S. cerevisiae deletion strains, locus YLR418C, strain cdc73, stronger effect = lower value 0.9 | S. cerevisiae deletion strains, locus YML016C, strain PPZ1, stronger effect = lower value 1.02 | S. cerevisiae deletion strains, locus YML032C, strain rad52, stronger effect = lower value 0.992 | S. cerevisiae deletion strains, locus YML120C, strain ndi1, stronger effect = lower value 1.01 | S. cerevisiae deletion strains, locus YML124C, strain tub3, stronger effect = lower value 0.998 | S. cerevisiae deletion strains, locus YMR058W, strain fet3, stronger effect = lower value 0.999 | S. cerevisiae deletion strains, locus YMR078C, strain ctf18, stronger effect = lower value 0.99 | S. cerevisiae deletion strains, locus YMR125W, strain sto1, stronger effect = lower value 1 | S. cerevisiae deletion strains, locus YMR129W, stronger effect = lower value 0.996 | S. cerevisiae deletion strains, locus YMR205C, strain PFK2, stronger effect = lower value 0.976 | S. cerevisiae deletion strains, locus YMR223W, strain ubp8, stronger effect = lower value 0.985 | S. cerevisiae deletion strains, locus YMR231W, strain pep5, stronger effect = lower value 0.995 | S. cerevisiae deletion strains, locus YMR263W, strain SAP30, stronger effect = lower value 1.02 | S. cerevisiae deletion strains, locus YMR307W, strain GAS1, stronger effect = lower value 1.05 | S. cerevisiae deletion strains, locus YNL067W, strain RPL9B, stronger effect = lower value 1.02 | S. cerevisiae deletion strains, locus YNL071W, strain lat1, stronger effect = lower value 1 | S. cerevisiae deletion strains, locus YNL128W, strain TEP1, stronger effect = lower value 1.03 | S. cerevisiae deletion strains, locus YNL153C, strain GIM3, stronger effect = lower value 1.01 | S. cerevisiae deletion strains, locus YNL209W, strain ssb2, stronger effect = lower value 0.996 | S. cerevisiae deletion strains, locus YNL233W, strain BNI4, stronger effect = lower value 1.02 | S. cerevisiae deletion strains, locus YNL248C, strain rpa49, stronger effect = lower value 0.991 | S. cerevisiae deletion strains, locus YNL250W, strain rad50, stronger effect = lower value 0.997 | S. cerevisiae deletion strains, locus YNL271C, strain bni1, stronger effect = lower value 1 | S. cerevisiae deletion strains, locus YNL298W, strain CLA4, stronger effect = lower value 0.998 | S. cerevisiae deletion strains, locus YNL307C, strain MCK1, stronger effect = lower value 0.984 | S. cerevisiae deletion strains, locus YNL322C, strain KRE1 (second series), stronger effect = lower value 0.999 | S. cerevisiae deletion strains, locus YNL322C, strain KRE1, stronger effect = lower value 1.02 | S. cerevisiae deletion strains, locus YNR049C, strain mso1, stronger effect = lower value 1 | S. cerevisiae deletion strains, locus YNR052C, strain pop2, stronger effect = lower value 0.996 | S. cerevisiae deletion strains, locus YOL006C, strain TOP1, stronger effect = lower value 1.02 | S. cerevisiae deletion strains, locus YOL012C, strain htz1 1.24 | S. cerevisiae deletion strains, locus YOL147C, strain pex11, stronger effect = lower value 0.993 | S. cerevisiae deletion strains, locus YOR001W, strain rrp6, stronger effect = lower value 0.981 | S. cerevisiae deletion strains, locus YOR061W, strain CKA2, stronger effect = lower value 1.02 | S. cerevisiae deletion strains, locus YOR069W, strain VPS5, stronger effect = lower value 1.01 | S. cerevisiae deletion strains, locus YOR070C, strain gyp1, stronger effect = lower value 0.991 | S. cerevisiae deletion strains, locus YOR080W, strain dia2, stronger effect = lower value 1 | S. cerevisiae deletion strains, locus YOR083W, strain WHI5, stronger effect = lower value 1 | S. cerevisiae deletion strains, locus YOR106W, strain vam3, stronger effect = lower value 0.987 | S. cerevisiae deletion strains, locus YOR136W, strain idh2, stronger effect = lower value 0.983 | S. cerevisiae deletion strains, locus YOR144C, strain elg1, stronger effect = lower value 0.999 | S. cerevisiae deletion strains, locus YOR184W, strain ser1, stronger effect = lower value 1.01 | S. cerevisiae deletion strains, locus YOR265W, strain rbl2, stronger effect = lower value 1.01 | S. cerevisiae deletion strains, locus YOR270C, strain vph1, stronger effect = lower value 0.953 | S. cerevisiae deletion strains, locus YOR290C, strain snf2, stronger effect = lower value 0.959 | S. cerevisiae deletion strains, locus YOR316C, strain cot1, stronger effect = lower value 0.995 | S. cerevisiae deletion strains, locus YPL051W, strain arl3, stronger effect = lower value 0.997 | S. cerevisiae deletion strains, locus YPL055C, strain LGE1, stronger effect = lower value 1.03 | S. cerevisiae deletion strains, locus YPL078C, strain atp4, stronger effect = lower value 0.988 | S. cerevisiae deletion strains, locus YPL106C, strain sse1, stronger effect = lower value 1.08 | S. cerevisiae deletion strains, locus YPL240C, strain hsp82, stronger effect = lower value 1 | S. cerevisiae deletion strains, locus YPL241C, strain CIN2, stronger effect = lower value 1.02 | S. cerevisiae deletion strains, locus YPR119W, strain clb2, stronger effect = lower value 0.993 | S. cerevisiae deletion strains, locus YPR141C, strain kar3, stronger effect = lower value 0.993 | S. cerevisiae deletion strains, locus YPR163C, strain tif3, stronger effect = lower value 0.988 | S. cerevisiae deletion strains, locus YPR167C, strain met16, stronger effect = lower value 0.993 | S. cerevisiae deletion strains, strain wtn01, stronger effect = lower value 0.99 | S. cerevisiae strains, strain wild type, stronger effect = lower value 1.01
